The nature of experiment [1]: qHTS Assay for Identification of Small Molecule Inducers of Hypoxia Response (AID 2120; active means well fitted curve in the direction sought with a large enough effect in the signal ratio, with a control signal flat, not every such curve was filed as active; the % refers to the signal ratio; further: potency means the concentration at half of the fitted maximal effect). Particulars: hypoxia response reporter cells, beta-lactamase ratio readout; series mostly up to 104 µM. In a few lines:
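HRE-bla ME-180, 2500 cells/well, 0.5% dialyzed FBS medium; cpd titration, 17 h 37 degrees C; CCF4 2.5 h RT; Ex 405, Em 460/530 ratio -> %Activity, AC50.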
(In qHTS, concentration-response curves come from the screen itself.)

Experiment [2] is described as follows: qHTS for differential inhibitors of proliferation of Plasmodium falciparum line W2 (AID 1883).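 Further: parasites grown with compound for 72 h before lysis and staining.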 Further: potency means the concentration at half of the fitted maximal effect. As to conditions: Potency: Plasmodium falciparum W2 proliferation inhibition; series mostly up to 28.7 µM.
Experiment [3] in a line: qHTS for differential inhibitors of proliferation of Plasmodium falciparum line HB3 (AID 1886).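 Further: parasites grown with compound for 72 h before SYBR Green readout.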 Further: potency means the concentration at half of the fitted maximal effect. Particulars: Potency: Plasmodium falciparum HB3 proliferation inhibition; series mostly up to 28.7 µM.
Experiment [4] addresses Ferritin light chain (Equus caballus) (UniProt P02791). The experiment can be described thus: qHTS Validation Assay for Identification of Novel General Anesthetics (AID 2323). As to conditions: horse apoferritin, anesthetic-site fluorescent probe displacement; series mostly up to 76.9 µM. In a few lines: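 Apoferritin from horse spleen (10 uM) was mixed with 1-aminoanthracene at 50% saturation in PBS, then compounds were added. After 10 min at room temperature, fluorescence was read (ex 380 nm, em 535 nm) and normalized to free-probe and complex controls.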

The target in experiment [5] is ATP-dependent DNA helicase Q1 (Homo sapiens) (UniProt P46063). The experiment can be described thus: qHTS Validation Assay for Inhibitors of RecQ-Like Dna Helicase 1 (RECQ1) (AID 2353). Particulars: recombinant RECQ1 helicase DNA unwinding assay; series mostly up to 25.6 µM. The method, boiled down: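 RECQ1T1 50 nM; forked duplex (20 bp + 30-nt ss tails) 200 nM, ATP 2 mM final; pH 8.0, 2 mM MgCl2, 2.5 ug/ml poly(dI-dC); 15 min compound preincubation; discontinuous kinetic read over 2 h at RT.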
ATP-dependent DNA helicase Q1 (Homo sapiens), sequence (P46063 whole entry, looked up): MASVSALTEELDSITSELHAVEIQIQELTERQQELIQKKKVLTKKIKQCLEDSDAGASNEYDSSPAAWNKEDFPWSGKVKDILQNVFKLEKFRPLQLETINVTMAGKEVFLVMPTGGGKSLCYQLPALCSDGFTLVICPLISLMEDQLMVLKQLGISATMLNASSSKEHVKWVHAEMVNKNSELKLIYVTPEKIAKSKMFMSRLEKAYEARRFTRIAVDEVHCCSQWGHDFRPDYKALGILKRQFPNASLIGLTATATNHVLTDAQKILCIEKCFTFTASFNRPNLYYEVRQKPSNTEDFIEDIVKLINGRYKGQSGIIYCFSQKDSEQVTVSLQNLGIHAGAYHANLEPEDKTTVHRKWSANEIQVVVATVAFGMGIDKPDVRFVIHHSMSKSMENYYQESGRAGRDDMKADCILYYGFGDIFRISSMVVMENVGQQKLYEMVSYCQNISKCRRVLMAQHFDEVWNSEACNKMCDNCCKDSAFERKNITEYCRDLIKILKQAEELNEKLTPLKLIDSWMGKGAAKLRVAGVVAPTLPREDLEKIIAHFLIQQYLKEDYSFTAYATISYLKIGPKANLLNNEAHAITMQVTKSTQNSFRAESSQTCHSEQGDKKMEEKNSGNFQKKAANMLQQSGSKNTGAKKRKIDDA

Experiment [6] in a line: qHTS for differential inhibitors of proliferation of Plasmodium falciparum line D10 (AID 1877).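 Further: parasites grown with compound for 72 h before DNA staining.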 Particulars: series mostly up to 28.7 µM.
A short description of experiment [7]: qHTS for differential inhibitors of proliferation of Plasmodium falciparum line Dd2 (AID 1882). Further: nearly all actives have a fitted effect of over 65% in size. Further: potency means the concentration at half of the fitted maximal effect. Particulars: Potency: Plasmodium falciparum Dd2 proliferation inhibition; series mostly up to 28.7 µM. From the text:
NIH Molecular Libraries Probe Production Network [MLPCN]
NIH National Institute of Allergy and Infectious Diseases [NIAID]
(§1) NIH Chemical Genomics Center [NCGC]
Assay Provider: Xinzhuan Su, NIAID
Plasmodium falciparum is a virulent malarial parasite that kills 1-2 million people worldwide each year. Transmitted by mosquitoes, the sporozoite form of the parasite enters the blood stream to infect hepatocytes, where they become merozoites that infect red blood cells (erythrocytes). Within erythrocytes, merozoites begin a […] cycle of growth and division, after which the parasite is released to infect new red blood cells. Gametocytes, which form within erythrocytes as well, circulate in the bloodstream and are ingested by the mosquito, thereby completing the life cycle. To profile malarial isolates for differential chemical responses and to identify inhibitors of malarial growth, an assay that measures P. falciparum growth and replication within erythrocytes was employed. This assay uses a DNA binding fluorescent dye (SYBR Green) to detect parasite DNA following cell lysis. Because mature erythrocytes lack DNA, only Plasmodium-derived DNA is detected. The P. falciparum line Dd2, derived from a malarial isolate from […], was used.
NCGC Assay Protocol Summary:
The SYBR Green viability assay was adapted from a method described previously (Plouffe et al., 2008). For screening 3 ul culture medium was dispensed into 1536 well black clear bottom plates (Aurora Biotechnologies) using a Multidrop Combi (Thermo Fisher Scientific Inc.), 23 nL compounds in DMSO were added by a pin tool (Kalypsys), and 5 ul of erythrocytes infected with P. falciparum line Dd2 (0.3% parasitemia, 2.5% hematocrit final concentration) were added. The plates were incubated at 37 C in a humidified incubator in 5% CO2 for 72 h, and 2 ul lysis buffer (20 mM Tris HCl, 10 mM EDTA, […]% saponin, 1.6% triton X, 10X SYBR Green I supplied as 10,000X […] by Invitrogen) was added to each well. The plates were mixed for 25 sec with gentle shaking and incubated overnight at room temperature in the dark. The following morning, fluorescence intensity at 485(14) nm excitation and 535(25) nm emission wavelengths was measured on an EnVision (Perkin Elmer) plate reader. Plate reads were normalized relative to the control inhibitor (0.29 uM artemisinin) and vehicle (DMSO) wells present on each plate and then corrected by an algorithm using vehicle-only control plates at the beginning and end of the compound plate stack.
Plouffe D, Brinker A, McNamara C, Henson K, Kato N, Kuhen K, Nagle A, Adrian F, Matzen JT, Anderson P, Nam TG, Gray NS, Chatterjee A, Janes J, Yan SF, Trager R, Caldwell JS, Schultz PG, Zhou Y, Winzeler EA. […] Proc Natl Acad Sci U S A. 2008, 105(26), pp 9059-64.

Experiment [8] has as its target RecQ-like DNA helicase BLM (Homo sapiens) (UniProt P54132). As to the kind of experiment: qHTS Validation Assay for Inhibitors of Bloom's syndrome helicase (BLM) (AID 2364). Particulars: BLM helicase DNA unwinding, fluorescence, in vitro; series mostly up to 57.1 µM. The method, boiled down: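 BLM 50 nM in 25 mM Tris-HCl pH 8.0, 5 mM NaCl, 2 mM MgCl2, 1 mM DTT, 0.01% Tween-20, 2.5 ug/ml poly(dI-dC); 15 min cpd preinc, RT. Start: 200 nM forked DNA + 2 mM ATP (final). TAMRA read, 2 reads 2 h apart.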

Experiment [9] can be described thus: qHTS Assay for Modulators of Human Peripheral Myelin Protein 22 (PMP22) Expression/Activity (AID 1967; active means well fitted curve in the direction sought with a large enough effect in the signal ratio; the % refers to the signal ratio). Particulars: Cell-based PMP22 reporter, dual-color luciferase ratio, 0% = compound-free control cells, mouse Pmp22 promoter in mouse Schwann cells; series mostly up to 115 µM. In a few lines: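 Quantitative HTS in a mouse Schwann cell line expressing dual click beetle luciferases: Pmp22 promoter (green) and control EF-alpha promoter (red). After 24h treatment, corrected green/red signal ratio gave %Activity relative to untreated cells.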

Experiment [10] in a line: Cytometric Cell-Based qHTS for Inhibitors of the mTORC1 Signaling Pathway in MEF (Tsc2-/-, p53-/-) Cells (AID 2660).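 Further: Tsc2 and p53 null MEFs carrying empty vector with compound for 24 h; percent of cells above a phospho-rpS6 to PI ratio cutoff in each well.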 Particulars: mTORC1 pathway cytometry; series mostly up to 38.3 µM.
Excerpt: NIH Molecular Libraries Probe Production Centers Network [MLPCN]
as §1
Assay Submitter (PI): Blenis, John; Hoffman, Greg; Harvard University
NCGC Assay Overview: The mammalian target of rapamycin (mTOR) is an intracellular serine/threonine kinase Aberrant regulation of mTOR signaling plays a causative role in a number of human diseases, including cancer, benign tumors such as lymphangioleiomyomatosis (LAM) and Tuberous Sclerosis Complex (TSC), and metabolic diseases such as diabetes and obesity. This project aims to identify inhibitors of ribosomal protein S6 (rpS6) phosphorylation. The phosphorylation of rpS6 is a key event downstream of mTOR activation. […]
For quantitative high throughput analysis of mTORC1 signaling, we developed a cell-based assay for immuno-fluorescence based detection of rpS6 phosphorylation on the Acumen Explorer that will be used a platform for the primary small molecule screen. […] The fluorescence emission from the Alexa-488 conjugated rpS6 phospho-235/236 antibody staining is selected using a […] band pass filter. Fluorescence emission from the PI stain is selected using a 575-640 nm band pass filter. The normalized phospho-S6 staining is calculated as the ratio of the integrated Alexa 488 intensity divided by the integrated PI intensity for the single concentration rapamycin control (7.5 nM) and DMSO columns. […]

Experimental findings from PubChem BioAssay (NCATS) are described below.

Inconclusive results are not listed. A call without a number means that no potency is given here. Activity calls are given as the source filed them. Unless noted, the call rests on the fitted dose curve; in most records, active means well fitted curve in the direction sought with a large enough effect; inconclusive means small, poorly fitted or top-dose-only effect, or another doubt; inactive means no such curve, though single readings can be large; an effect the other way counts as inactive or inconclusive.

Ferritin light chain (Equus caballus), sequence (P02791 2-175 limits assumed): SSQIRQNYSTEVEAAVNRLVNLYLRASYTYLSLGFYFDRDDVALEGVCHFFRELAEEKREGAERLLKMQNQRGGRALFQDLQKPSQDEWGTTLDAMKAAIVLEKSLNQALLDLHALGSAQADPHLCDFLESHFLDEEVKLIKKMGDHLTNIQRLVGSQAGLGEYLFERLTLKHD
RecQ-like DNA helicase BLM (Homo sapiens), sequence (P54132 whole entry, looked up): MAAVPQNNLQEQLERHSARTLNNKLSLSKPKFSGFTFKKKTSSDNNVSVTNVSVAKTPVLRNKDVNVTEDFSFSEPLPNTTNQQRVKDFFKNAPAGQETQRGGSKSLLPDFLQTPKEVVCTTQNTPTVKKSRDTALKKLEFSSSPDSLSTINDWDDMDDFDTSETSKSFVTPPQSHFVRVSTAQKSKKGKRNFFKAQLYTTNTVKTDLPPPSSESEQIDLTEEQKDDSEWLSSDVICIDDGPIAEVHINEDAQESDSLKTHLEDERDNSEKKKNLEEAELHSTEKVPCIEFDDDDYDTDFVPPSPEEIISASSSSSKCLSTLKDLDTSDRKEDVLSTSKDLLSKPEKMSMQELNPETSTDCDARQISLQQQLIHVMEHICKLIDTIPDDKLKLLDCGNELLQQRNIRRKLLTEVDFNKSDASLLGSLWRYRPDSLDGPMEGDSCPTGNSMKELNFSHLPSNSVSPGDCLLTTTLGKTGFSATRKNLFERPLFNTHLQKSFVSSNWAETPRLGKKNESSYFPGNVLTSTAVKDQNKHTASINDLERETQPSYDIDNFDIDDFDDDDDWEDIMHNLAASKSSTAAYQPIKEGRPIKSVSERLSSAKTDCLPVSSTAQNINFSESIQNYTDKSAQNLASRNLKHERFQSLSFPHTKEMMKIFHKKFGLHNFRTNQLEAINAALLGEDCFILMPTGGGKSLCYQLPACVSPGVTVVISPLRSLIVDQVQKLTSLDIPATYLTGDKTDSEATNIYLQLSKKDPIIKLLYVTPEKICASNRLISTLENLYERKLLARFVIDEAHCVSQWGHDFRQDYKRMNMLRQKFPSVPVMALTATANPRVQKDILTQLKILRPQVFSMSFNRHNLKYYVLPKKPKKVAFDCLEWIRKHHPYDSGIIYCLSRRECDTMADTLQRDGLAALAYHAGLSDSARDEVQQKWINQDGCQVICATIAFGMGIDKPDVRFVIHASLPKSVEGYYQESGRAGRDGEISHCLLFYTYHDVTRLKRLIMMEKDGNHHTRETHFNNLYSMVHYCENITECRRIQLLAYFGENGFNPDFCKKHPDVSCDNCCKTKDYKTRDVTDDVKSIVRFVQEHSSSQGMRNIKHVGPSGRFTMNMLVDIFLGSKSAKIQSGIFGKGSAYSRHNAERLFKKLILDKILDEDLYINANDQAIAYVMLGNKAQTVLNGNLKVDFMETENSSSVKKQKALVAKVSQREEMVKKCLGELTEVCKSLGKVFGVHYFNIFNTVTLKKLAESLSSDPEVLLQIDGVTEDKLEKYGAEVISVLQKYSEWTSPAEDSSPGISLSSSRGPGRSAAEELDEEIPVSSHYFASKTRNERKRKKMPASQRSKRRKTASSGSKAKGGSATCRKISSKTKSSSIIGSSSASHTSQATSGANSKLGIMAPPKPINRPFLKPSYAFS

For `CC(C)(C)CC(C)(C)c1ccc(OCCO)cc1`, in [1], the Potency result is “inactive”.
As to `Cc1cc(C)c(NC(=O)C[C@H](CC(=O)O)c2cccc3ccccc23)c(C(=O)N2CCC3(CCCC3)CC2)c1`, the Potency in experiment [2] was 11.2 µM (active); in experiment [3], 14.1 µM (active). Further, the molecule was classed as inactive in experiment [4] and in [5].
Regarding `CCOC(C)OCC`, the Potency entry in experiment [1] is “inactive”.
For `Nc1ncnc2c1ncn2[C@H]1CC[C@@H](CO)O1`, in experiment [1], the Potency result was “inactive”.
For the molecule `CO/N=C(/C(=O)N[C@@H]1C(=O)N2C(C(=O)O)=C(COC(N)=O)CS[C@H]12)c1ccco1`, the Potency entry in [1] is “inactive”.
In the case of `OB(O)O`, the Potency entry in experiment [1] was “inactive”.
Take `CCCCC`: the Potency result in experiment [1] is “inactive”.
For `C[C@H](CCC(=O)O)[C@H]1CC[C@H]2[C@@H]3[C@H](O)C[C@@H]4C[C@H](O)CC[C@]4(C)[C@H]3C[C@H](O)[C@]12C`, the Potency result in experiment [1] is “inactive”.
For `Cc1ncc[nH]1`, the Potency entry in experiment [1] was “inactive”.
Take `Nc1nccs1`: in experiment [1], the Potency entry was “inactive”.
For `CO`, in [1], the Potency entry was “inactive”.
Take `C/C=C/C=C/C(=O)O`: the Potency result in experiment [1] is “inactive”.
With `O=P(O)(O)O`, the Potency result in experiment [1] is “inactive”.
With `CC(C)O`, the Potency entry in experiment [1] was “inactive”.
Take `O=c1n(CC2CO2)c(=O)n(CC2CO2)c(=O)n1CC1CO1` (centres undefined): the Potency entry in experiment [1] is “inactive”.
Regarding `c1ccc2ccccc2c1`, the Potency entry in experiment [1] was “inactive”.
Consider `OCC(O)CO`, for which, in [1], the Potency entry is “inactive”.
For the molecule `CC/C=C\C/C=C\C/C=C\CCCCCCCC(=O)O`, the Potency result in experiment [1] was “inactive”.
Same read-out and setting: as for `NCCN`, the entry is “inactive”; as for `O.O.O.O.O.O.O.O=S(=O)([O-])[O-].[Co+2]`, 31.6 µM (active).
Same read-out and setting: as for `ClC(Cl)Cl`, the entry is “inactive”; as for `OCc1ccccc1`, “inactive”.
Consider `C[C@@](Cc1ccc(O)c(O)c1)(NN)C(=O)O`, for which the outcome in experiment [6], in [4], in experiment [5] and in [8] was inactive. The Potency in experiment [7] was 10 µM (active).
Turning to `OCl`, the Potency entry in [1] was “inactive”.
Consider `[O-][N+](=Nc1ccccc1)c1ccccc1`, for which the Potency result in experiment [1] was “inactive”.
As to `O=c1[nH]c(=O)n([C@H]2C[C@H](O)[C@@H](CO)O2)cc1/C=C/Br`, the call in experiment [6], in [4] and in experiment [5] was inactive. The Potency result in [7], in experiment [2] and in [3] was “inactive” in each case.
Consider `CC1=CC(=O)NS(=O)(=O)O1`, for which, in experiment [1], the Potency result was “inactive”.
Regarding `O=C(NCCNCC(O)COc1ccc(O)cc1)N1CCOCC1` (centres undefined), the molecule was classed as inactive in [6], in experiment [9], in [4] and in experiment [5]. The Potency entry in [7], in experiment [2] and in experiment [3] was “inactive” in each case.
Turning to `Oc1ccc(/C=C/c2cc(O)cc(O)c2)cc1`, the molecule was called inactive in [6], in experiment [4], in [5] and in [10]. Moreover, the Potency result in experiment [7] and in [3] was “inactive” in each case.
As for `CC1=CCC2CC1C2(C)C` (centres undefined), the Potency entry in [1] was “inactive”.
Consider `CC[C@H]1OC(=O)[C@H](C)[C@@H](O[C@H]2C[C@@](C)(OC)[C@@H](O)[C@H](C)O2)[C@H](C)[C@@H](O[C@@H]2O[C@H](C)C[C@H](N(C)C)[C@H]2O)[C@](C)(O)C[C@@H](C)CN(C)[C@H](C)[C@@H](O)[C@]1(C)O`, for which the Potency result in experiment [1] was “inactive”.
Turning to `NC(N)=O`, the Potency entry in [1] is “inactive”.
As for `OC[C@H]1O[C@@H]2O[C@H]3[C@H](O)[C@@H](O)[C@@H](O[C@H]4[C@H](O)[C@@H](O)[C@@H](O[C@H]5[C@H](O)[C@@H](O)[C@@H](O[C@H]6[C@H](O)[C@@H](O)[C@@H](O[C@H]7[C@H](O)[C@@H](O)[C@@H](O[C@H]1[C@H](O)[C@H]2O)O[C@@H]7CO)O[C@@H]6CO)O[C@@H]5CO)O[C@@H]4CO)O[C@@H]3CO`, the Potency result in experiment [1] is “inactive”.
Take `CCCCO`: the Potency entry in experiment [1] is “inactive”.
Regarding `Cc1ccc(S(=O)(=O)O)cc1C`, the Potency result in experiment [1] is “inactive”.
In the case of `Oc1cccc(O)c1O`, in experiment [1], the Potency entry is “inactive”.
